Screening data deposited in PubChem by National Center for Advancing Translational Sciences (NCATS).
Hits are enriched below; roughly 19% of the tested compounds scored in any of these assays.
TDP1 cell CPT: DT40-hTDP1 cell growth loss with CPT. chicken DT40 Tdp1-/-;hTDP1 cells + 20 nM CPT, ATP luminescence, 48 h. Potency, µM (top dose mostly 46.2 µM), for the others: at the top dose activity change, negative = growth inhibition, most hits filed as inhibitors. 420,000 tested, 12% active. AID 686979; note: nearly all actives have a fitted effect of over 55% in size
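Cell growth measured by CellTiter-Glo luminescence after a minimum 48 h, 37 C compound exposure with 20 nM CPT in Tdp1-knockout DT40 cells stably expressing hTDP1, seeded 400/well; qHTS titration format.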
HT1080 IDH1KD tx: kills HT-1080 cells with IDH1 knockdown; HT-1080 IDH1 knockdown viability, ATP luminescence, 48 h; Potency, µM (series often up to 46.1 µM), inactives show at the highest dose activity, negative = toxicity, usual class: cytotoxic; 360,000 tested, 2% active; AID 686971;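 note: 0% = DMSO wells and -100% = cell-free medium wells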
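% activity derives from luminescence (CellTiter-Glo), normalised to DMSO and no-cell wells. HT-1080-IDH1KD cells, 750/well, had 48 h compound exposure at 37 °C.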
KB-V1 MDR tox: kills drug-selected multidrug resistant KB-V1 cells | 400,000 tested, 3.4% active | KB-V1 MDR cells viability, CellTiter-Glo, 72 h | Potency, µM (highest dose often 46.1 µM), most hits filed as cytotoxic; note: nearly all actives have a fitted effect of over 60% in size
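KB-V1, DMEM (no phenol red) + 10% FBS; cpd pin-transferred, titration series; 72 h, 37 degrees C; CellTiter-Glo, luminescence. Data normalized, curve-fit.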
TDP1 cell noCPT: qHTS for Inhibitors of human tyrosyl-DNA phosphodiesterase 1 (TDP1): qHTS in cells in absence of CPT | DT40 Tdp1-/- hTDP1 cells, no CPT, ATP luminescence, 48 h | 420,000 tested, 15% active | Potency, µM (highest dose often 46.2 µM), for the others: top-dose activity change, negative = growth inhibition, most hits filed as inhibitors; note: nearly all actives have a fitted effect of over 55% in size
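Camptothecin absent (DMSO only). Human TDP1-complemented DT40 knockout cells, 400 cells/well, 37 °C for minimum 48 hr; ATP measured via CellTiter-Glo, 30 min dark incubation, luminescence.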
KB-3-1 tox: KB-3-1 parental cell cytotoxicity; 400,000 tested, 1.4% active; KB-3-1 viability, CellTiter-Glo ATP luminescence, 72 h; Potency, µM (series often up to 46.1 µM), most hits filed as cytotoxic; AID 1347075; note: nearly all actives have a fitted effect of over 60% in size
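Parental KB-3-1 viability, qHTS format: 72 h compound exposure, 37 °C; CellTiter-Glo; media-only wells and DMSO plates as controls; concentration-effect fits on corrected data.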
HT1080-NT tox: kills 2HG-producing HT-1080-NT fibrosarcoma cells. 360,000 tested, 1.6% active. HT-1080-NT fibrosarcoma viability, CellTiter-Glo ATP luminescence, 48 h. Potency, µM (top dose mostly 46.1 µM), without a hit: at the top dose activity, negative = less viability, usual class: cytotoxic;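 note: NT is the 2HG producing partner of a matched IDH1 knockdown line; 0% = DMSO-treated cells and -100% = media-only wells without cells; nearly all actives have a fitted effect of over 55% in size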
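Viability of the 2HG-overproducing fibrosarcoma line after 48 hours of compound exposure at 37 degrees C was determined by luminescence with CellTiter-Glo, and concentration-effect curves were then fitted and categorized.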
The depositor's hits bear a star. Calls come from the whole dose curve; as a rule, active = well fitted curve in the direction sought with a large enough effect; inconclusive = small, poorly fitted or top-dose-only effect, or another doubt; inactive = no such curve, though single readings can be large; an effect the other way counts as inactive or inconclusive. Unless noted, % is set by controls: 0 for no effect and ±100 for the full control effect; potency is the fitted concentration of half-maximal effect.

For Cc1cccc(N2CCN(C(=S)Nc3ccc4nc(N5CCN(C)CC5)cc(C)c4c3)CC2C)c1 (stereo not given) the results were TDP1 cell CPT inconclusive, HT1080 IDH1KD tx -3.0%, KB-V1 MDR tox inactive, TDP1 cell noCPT 20.6µM*, KB-3-1 tox inconclusive and HT1080-NT tox -10.8%.
O=C(/C=C/C=C/c1ccccc1)c1ccco1 was read as TDP1 cell CPT inconclusive, HT1080 IDH1KD tx -28.7%, KB-V1 MDR tox inactive, TDP1 cell noCPT 18.4µM*, KB-3-1 tox inactive and HT1080-NT tox -26.9%.
For CCc1cc2c(COC(=O)c3cccc(NS(C)(=O)=O)c3)cc(=O)oc2cc1O the results were TDP1 cell CPT 16.4µM*, HT1080 IDH1KD tx inconclusive, KB-V1 MDR tox inactive, TDP1 cell noCPT 10.3µM*, KB-3-1 tox inactive and HT1080-NT tox inconclusive.
`Cc1c(Cl)ccc2c1NC(=O)[C@]21N[C@@H](Cc2ccccc2)[C@H]2C(=O)N(c3ccc(F)cc3)C(=O)[C@H]21` gave TDP1 cell CPT inconclusive, HT1080 IDH1KD tx inconclusive, KB-V1 MDR tox 9.2µM*, TDP1 cell noCPT inconclusive, KB-3-1 tox inconclusive and HT1080-NT tox -22.2%.
Screening COc1cccc(NC(=O)C2(C)CCN2Cc2ccccc2OC(F)F)c1 (stereo not given) returned TDP1 cell CPT 20.6µM*, HT1080 IDH1KD tx inconclusive, KB-V1 MDR tox inconclusive, TDP1 cell noCPT 16.4µM*, KB-3-1 tox inactive and HT1080-NT tox inconclusive.
`COc1ccc2nc(NN=C(C)c3ccccn3)cc(C)c2c1` gave TDP1 cell CPT 1.64µM*, HT1080 IDH1KD tx 11.6µM*, KB-V1 MDR tox 1.16µM*, TDP1 cell noCPT 2.91µM*, KB-3-1 tox inconclusive and HT1080-NT tox -29.3%.
Cc1ccc(OCCn2cc(C(=O)O)c3ccccc32)cc1 was read as TDP1 cell CPT 5.2%, HT1080 IDH1KD tx 16.7%, KB-V1 MDR tox inactive, TDP1 cell noCPT -4.0%, KB-3-1 tox inactive and HT1080-NT tox 19.3%.
For COc1ccc(Br)cc1CNC(=O)C(C)n1nc(C)n2c(cc3occc32)c1=O (stereo not given) the results were TDP1 cell CPT -3.7% and TDP1 cell noCPT inconclusive.
`COc1ccc(C)cc1NC(=O)CN(c1ccccc1)S(=O)(=O)N(C)C` gave TDP1 cell CPT -21.2%, KB-V1 MDR tox inactive, TDP1 cell noCPT -27.5% and KB-3-1 tox inactive.
Screening C[C@@H]1CN([C@H](C)CO)C(=O)c2cc(NC(=O)Nc3cccc4ccccc34)ccc2O[C@H]1CN(C)Cc1ccc(C(F)(F)F)cc1 returned TDP1 cell CPT 10.3µM*, HT1080 IDH1KD tx -20.9%, KB-V1 MDR tox inactive, TDP1 cell noCPT 8.2µM*, KB-3-1 tox inactive and HT1080-NT tox -23.6%.
For COc1ccc(NC(=O)N(Cc2cccnc2)Cc2ccccc2Cl)c(OC)c1 the results were TDP1 cell CPT 18.4µM*, HT1080 IDH1KD tx -1.2%, KB-V1 MDR tox inactive, TDP1 cell noCPT inconclusive, KB-3-1 tox inactive and HT1080-NT tox 0.0%.
`CC(=O)c1cccc(NC(=O)N2CCC(c3nnc(SCC(N)=O)n3C)CC2)c1` gave TDP1 cell CPT -10.9%, HT1080 IDH1KD tx 1.6%, KB-V1 MDR tox inactive, TDP1 cell noCPT -5.5%, KB-3-1 tox inactive and HT1080-NT tox 5.4%.
Screening CN(C(=O)c1cccc(NC(=O)Cc2ccc(NC(=O)C3CCCN(C(=O)C4CCC4)C3)cc2)c1)C1CCCC1 (stereo not given) returned TDP1 cell CPT inconclusive, HT1080 IDH1KD tx -2.2%, KB-V1 MDR tox inactive, TDP1 cell noCPT inconclusive, KB-3-1 tox inactive and HT1080-NT tox -0.5%.
Screening Cn1c(=O)n(Cc2ccccc2)c(=O)c2c1nc1n2CCCN1C1CCCCC1 returned TDP1 cell CPT -11.8%, HT1080 IDH1KD tx 1.7%, KB-V1 MDR tox inactive, TDP1 cell noCPT -17.5%, KB-3-1 tox inactive and HT1080-NT tox -0.4%.
`CN(C)c1ccc(/C=N\NC(=O)c2ccc(Cn3cc(Cl)cn3)cc2)cc1` gave TDP1 cell CPT inconclusive, HT1080 IDH1KD tx inconclusive, KB-V1 MDR tox inactive, TDP1 cell noCPT 16.4µM*, KB-3-1 tox inconclusive and HT1080-NT tox inconclusive.
Screening COc1ccccc1CN(C)CC(=O)Nc1cccc(S(=O)(=O)N2CCCC2)c1 returned TDP1 cell CPT inconclusive, HT1080 IDH1KD tx 0.2%, KB-V1 MDR tox inconclusive, TDP1 cell noCPT 23.1µM*, KB-3-1 tox inactive and HT1080-NT tox -1.0%.
For Cc1ccc(S(=O)(=O)NCC(=O)OCN2C(=O)c3ccccc3C2=O)cc1 the results were TDP1 cell CPT inconclusive, HT1080 IDH1KD tx 12.8%, KB-V1 MDR tox inactive, TDP1 cell noCPT 20.6µM*, KB-3-1 tox inactive and HT1080-NT tox 13.4%.
`CC(=O)c1ccc(N2CCN(C(=O)CNC(=O)c3ccc(Br)o3)CC2)cc1` gave TDP1 cell CPT inconclusive, HT1080 IDH1KD tx 3.6%, KB-V1 MDR tox inactive, TDP1 cell noCPT inconclusive, KB-3-1 tox inactive and HT1080-NT tox -0.9%.
`Cc1cccc(N2CCn3c2nc2c3c(=O)n(C/C=C/c3ccccc3)c(=O)n2C)c1` gave TDP1 cell CPT 1.3% and TDP1 cell noCPT 11.2%.
Cc1nc(C)c(C(=O)N2CCCC(C(=O)c3ccc4ccccc4c3)C2)s1 (stereo not given) was read as TDP1 cell CPT inconclusive, HT1080 IDH1KD tx -2.5%, KB-V1 MDR tox inactive, TDP1 cell noCPT 32.6µM*, KB-3-1 tox inactive and HT1080-NT tox 10.0%.
CCC(C)Sc1nc2c(c(=O)[nH]c(=O)n2C)n1C (stereo not given) was read as TDP1 cell CPT -1.8%, HT1080 IDH1KD tx -0.8%, KB-V1 MDR tox inconclusive, TDP1 cell noCPT -16.8%, KB-3-1 tox inactive and HT1080-NT tox -1.4%.
`CCSc1nnc(NC(=O)C2CCCN(C(=O)c3ccc(Cl)cc3)C2)s1` (stereo not given) gave TDP1 cell CPT 6.51µM*, HT1080 IDH1KD tx -10.8%, KB-V1 MDR tox inconclusive, TDP1 cell noCPT 5.17µM*, KB-3-1 tox inactive and HT1080-NT tox -13.9%.
c1cnc2nc(-c3ccc4c(c3)OCO4)cn2c1 was read as TDP1 cell CPT -13.4%, HT1080 IDH1KD tx inconclusive, KB-V1 MDR tox inactive, TDP1 cell noCPT inconclusive, KB-3-1 tox inactive and HT1080-NT tox -19.5%.
For COc1ccc(-c2nc3ccccc3n2OC(C)C(=O)O)cc1 (stereo not given) the results were TDP1 cell CPT -6.1%, HT1080 IDH1KD tx 17.1%, KB-V1 MDR tox inactive, TDP1 cell noCPT -19.5%, KB-3-1 tox inactive and HT1080-NT tox 23.2%.
